# High-throughput results: PubChem BioAssay, National Center for Advancing Translational Sciences (NCATS)
# SmPrx2 inh = blocks S. mansoni peroxiredoxin 2 enzymatic activity. S. mansoni Prx2 activity coupled to TGR/GSH (TGR is thioredoxin glutathione reductase), NADPH fluorescence loss, qHTS. Potency, µM. 65,000 tested, 0.07% active. AID 448
#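 Purified S. mansoni TGR and Prx2 in pH 7.4 phosphate buffer with EDTA and Tween-20 were preincubated with compounds for 15 min. Further NADPH/GSH was added, then a 2.5 mM H2O2 aliquot initiated turnover, followed kinetically by NADPH fluorescence.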
# AmpC inh no det = blocks E. coli AmpC beta-lactamase in absence of detergent | 71,000 tested, 1.8% active | P00811 | Potency, µM (doses to about 28.7 µM), without a hit: at the top dose activity change, negative = inhibition | AmpC nitrocefin hydrolysis, absorbance 480 nm, no detergent | AID 585; further: % of control where 0% means no effect
# Target sequence (P00811 whole entry, looked up): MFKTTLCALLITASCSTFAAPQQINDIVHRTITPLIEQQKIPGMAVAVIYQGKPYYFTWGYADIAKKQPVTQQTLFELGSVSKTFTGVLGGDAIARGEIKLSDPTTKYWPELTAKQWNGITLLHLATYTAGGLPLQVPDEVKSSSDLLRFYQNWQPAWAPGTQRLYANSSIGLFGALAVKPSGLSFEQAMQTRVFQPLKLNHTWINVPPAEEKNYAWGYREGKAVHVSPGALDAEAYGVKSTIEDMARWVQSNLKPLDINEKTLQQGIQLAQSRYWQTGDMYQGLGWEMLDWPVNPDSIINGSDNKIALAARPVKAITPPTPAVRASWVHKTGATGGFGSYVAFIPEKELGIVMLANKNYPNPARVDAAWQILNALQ
#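 AmpC, 20 mM phosphate pH 7.0; 15 min cpd preinc, RT; start with nitrocefin (800 uM stock); A480 kinetic read, 20 s intervals, 4 min. No-enzyme wells = negative control.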
# AmpC det inh = AmpC beta-lactamase inhibition, detergent assay; P00811; purified AmpC, nitrocefin hydrolysis with detergent; Potency, µM (series often up to 28.7 µM), inactives show at the top dose activity change, negative = inhibition; 71,000 tested, 0.09% active; AID 584; active means well fitted curve in the direction sought with a large enough effect; inconclusive means small, poorly fitted or top-dose-only effect; further: on the % scale 0 is the no-effect control and ±100 the full control effect
#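 E. coli AmpC (5.3 nM) in 20 mM phosphate pH 7.0 with 0.01% Triton X-100, preincubated 15 min RT with compound; nitrocefin (2 uL of 800 uM stock) hydrolysis followed by 480 nm absorbance every 20 s over 4 min.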
# LT uptake inh = inhibitors of anthrax lethal toxin internalization; Cells, anthrax lethal toxin internalization, FRET ratio (460/530); Potency, µM (doses to about 40 µM), for the others: at the highest dose activity change, negative = inhibition, usual class: inhibitors; 70,000 tested, 0.67% active; further: on the % scale 0 is the no-effect control and ±100 the full control effect; nearly all actives have a fitted effect of over 50% in size
# * marks the source's active call; other numbers are inactive results; u = inconclusive; x = no result shown; ! = repeats disagree; [ ] = dose if it differs, or a comment. This is a sample that favours compounds with a hit; in the whole collection about 2.6% have one here. Unless noted, the call rests on the fitted dose curve. Potency means the concentration at half of the fitted maximal effect.
SMILES,SmPrx2 inh,AmpC inh no det,AmpC det inh,LT uptake inh
Cc1ccc2c(c1)c(-c1ccccc1)nc1nncn12,>57,2.5µM*[single pt active],14%,u
CC12CCC(CC1)C(C)(C)O2,x,-6%,10%,5%
CCCCNC(=O)CS(=O)Cc1nc(-c2ccc(C)cc2)oc1C (stereo not drawn),>57,4µM*[single pt active],12%,-2%
CCC/C=C(\CCC)C(NS(=O)(=O)c1ccc(C(F)(F)F)cc1)c1ccccc1 (stereo not drawn),>57,-9%,10%,-28%
Cn1c(C(=O)N2CCN(c3ncccn3)CC2)cc2c(=O)n(C)c3ccccc3c21,>57,27%,16%,-4%
COCc1cc(C)nc(N2CCOCC2)c1C#N,x,4µM*[single pt active],11%,-21%
Cc1cc(C)nc(N2CCCC(C(=O)NCCc3ccccc3F)C2)n1 (stereo not drawn),>57,27%,-2%,5%
CC[C@@H](C)[C@H](NC(=O)OC(C)(C)C)c1nnc(S(=O)(=O)Cc2cc(C)ccc2C)o1,>57,u,u,u
Cc1nc(CNS(=O)(=O)c2ccc3ccccc3c2)cs1,>57,8%,11%,-14%
COc1cccc(C2CC(=O)N3CN(c4ccccc4F)CSC3=C2C#N)c1 (stereo not drawn),>57,4µM*[single pt active],8%,u
O=C(Nc1ccc(S(=O)(=O)N2CCCCCC2)cc1)c1ccc(Br)o1,>57,-11%,8%,1.6µM*
O=C(NCCc1ccccc1)C1CCCN(S(=O)(=O)c2cccs2)C1 (stereo not drawn),>57,4µM*[single pt active],12%,-5%
O=C1CCC(=O)N1c1cccc(-c2nc3ccccc3o2)c1,>57,4µM*[single pt active],12%,1%
CCOC(=O)c1c(NC(=O)Cc2cccs2)sc2c1CCCC2,>57,u,-6%,13µM*
CC(=O)c1ccc(NC(=O)CSc2nc3nc(C)cc(C)n3n2)cc1,>57,8%,11%,17%
CC(=O)OCC1=C(C(=O)O)N2C(=O)[C@@H](N)[C@@H]2SC1,>57,5µM*,u,7%[3.58 µM]
O=C(c1cccs1)N1CCN(CCc2ccccc2)CC1,>57,10%,-3%,8%
COc1ccc(-c2cc(-c3ccccc3O)[nH]n2)cc1OC,x,46%,8%,13µM*
CC1=CC(C)(C)N(C(=O)CN2C(=O)c3ccccc3C2=O)c2ccccc21,x,47%,-4%,6.3µM*
Oc1ccc(CNc2ccc(F)cc2)c2cccnc12,u,10µM*,1%,-6%
CC1CCN(c2nc3c(c(=O)[nH]c(=O)n3C)n2Cc2ccccc2)CC1,>57,0%,10%,21%
CCCc1ccc(OCc2ccc(C(=O)N3CCN(c4ccccn4)CC3)o2)c(OC)c1,>57,125%,-5%,13µM*
C=CCSc1nnc(-c2ccc(Cl)cc2Cl)o1,>57,8%,-1%,-26%
CN1/C(=C/C(=O)c2nc(S(C)(=O)=O)ncc2Cl)C(C)(C)c2ccccc21,>57,32%,-2%,13µM*
O=c1cc(-c2ccc(O)c(O)c2)oc2cc(O)cc(O)c12,>26,0.5µM*!,-1%,u
SMILES,SmPrx2 inh,AmpC inh no det,AmpC det inh,LT uptake inh
O=C(Nc1ccc2c(c1)OCO2)Nc1ccc(Br)cn1,>57,-22%,-2%,-14%
Brc1ccccc1-c1nnc(CSc2nncn2-c2ccccc2)o1,>57,11%,-4%,-1%
CCC(c1nnnn1Cc1cccs1)N1CCN(c2nc3ccccc3s2)CC1 (stereo not drawn),>57,36%,8%,10µM*
COc1ccccc1CNc1nc(-c2ccc3c(c2)OCO3)nc2ccccc12,>57,u,11%,13µM*
COc1ccc(S(=O)(=O)N2Cc3ccccc3CC2C(=O)N2CCOCC2)cc1 (stereo not drawn),>57,106%,-3%,12%
C/C(N)=C(/C#N)C(=O)CSc1nnc(COc2ccccc2Cl)o1,>57,3%,-5%,-5%
COc1ccc(CNC(=O)c2cc(-c3cccc(OC)c3)on2)cc1,>57,-9%,2%,u
COc1cc(C(=O)N(CCc2ccccc2)C2CC3CCC(C2)N3C)cc(OC)c1OC (stereo not drawn),>57,-10%,-4%,-13%
CC(C)(C)C(=O)NC1CCN(S(=O)(=O)c2cccc(C(F)(F)F)c2)CC1,>57,36%,-2%,-4%
C[C@@H](O)[C@H]1C(=O)N2C(C(=O)O)=C(S[C@@H]3CN[C@H](C(=O)N(C)C)C3)[C@H](C)[C@H]12,>57,27%[12.8 µM],-1%[12.8 µM],0.5µM*
Cc1ccc(C)c(NC(=O)c2nnn(Cc3ccccc3)c2N)c1,>57,-12%,24%,-8%
COCCn1c(=O)c(-c2cn(C)c3ccccc23)nc2cncnc21,>57,25%,2%,u
CCOC(=O)CNc1c(N2CCN(c3ccccn3)CC2)c(=O)c1=O,>57,4µM*[single pt active],10%,-5%
Cc1cc(NC(=O)CSc2ncnc3sc4c(c23)CCC(C)C4)no1 (stereo not drawn),>57,5µM*,-4%,-1%
COc1ccccc1N(C(C)=O)C1SC(=O)N(c2ccccc2)C1=O (stereo not drawn),>57,13%,-2%,9%
Cn1nc(-c2ccc(Cl)cc2)c2cc(C(=O)NC3CC3)sc21,>57,4µM*[single pt active],10%,-2%
CC(C)CC(c1nnnn1CCc1ccccc1)N1CCN(C(=O)c2ccco2)CC1 (stereo not drawn),>57,124%,10%,5%
Cc1cccc(C2CC(c3ccccc3)Nc3ncnn32)c1 (stereo not drawn),>57,4µM*[single pt active],15%,-1%
CN(c1nnc(N)s1)C1CCCCC1,>57,4µM*[single pt active],21%,-2%
Cc1ccc(S(=O)(=O)NCCCCCC(=O)Nc2nccs2)cc1,>57,-7%,12%,-2%
CCc1ccc(NC(=O)Cn2c(SC)nc3ccccc32)cc1,>57,47%,5%,u
Cn1c(C(=O)N2CCCC2)cc2c(=O)n(C)c3ccccc3c21,>57,11%,12%,2%
COc1ccc(S(=O)(=O)N(C)CC(=O)NC2CC2)cc1,>57,8%,-4%,x
Cc1cc(C)cc(NC(=O)CSc2nnc(Cn3c(=O)sc4ccccc43)n2C)c1,>57,4µM*[single pt active],9%,-1%
O=C(Nc1ccc2c(c1)OCCO2)c1ccco1,>57,3%,9%,10µM*
SMILES,SmPrx2 inh,AmpC inh no det,AmpC det inh,LT uptake inh
COc1ccc(C2CC(c3cccc(C)c3)n3ncnc3N2)cc1 (stereo not drawn),>57,4µM*[single pt active],15%,-2%
Cc1cc(NC(=O)C2CCCN(S(=O)(=O)c3c(C)noc3C)C2)n[nH]1 (stereo not drawn),>57,4µM*[single pt active],11%,u
CCOC(=O)CNC(=O)C(Cc1ccccc1)NS(=O)(=O)c1ccc2c(c1)CCC(=O)N2 (stereo not drawn),>57,10%,13%,12%
Cc1cc(NS(=O)(=O)c2ccc(NC(=O)Cc3cccs3)cc2)no1,>57,5%,-2%,2%
O=C(NCCCN1CCCC1)c1ccc(CS(=O)(=O)c2ccc(Br)cc2)o1,>57,4µM*[single pt active],13%,-13%
CCOC(=O)c1c(C)[nH]c(C(=O)CN2C(=O)NC(C)(c3ccc(C)cc3)C2=O)c1C (stereo not drawn),x,37%,-1%,u
